Results filed as inconclusive are left out. A number with no mark means an inactive call. Calls of active or inactive are those of the source. The call rests on the fitted dose curve.
target: Acetylcholinesterase (Homo sapiens) (UniProt P22303); experiment: Acetylcholinesterase (AChE) small molecule antagonists: colormetric cell-based qHTS assay (AID 1347395); conditions: SH-SY5Y cells AChE activity, colorimetric (Ellman); series mostly up to 115 µM; activity, negative = inhibition: at the top concentration; further: nearly all actives have a fitted effect of over 30% in size
Sequence (P22303 whole entry, looked up): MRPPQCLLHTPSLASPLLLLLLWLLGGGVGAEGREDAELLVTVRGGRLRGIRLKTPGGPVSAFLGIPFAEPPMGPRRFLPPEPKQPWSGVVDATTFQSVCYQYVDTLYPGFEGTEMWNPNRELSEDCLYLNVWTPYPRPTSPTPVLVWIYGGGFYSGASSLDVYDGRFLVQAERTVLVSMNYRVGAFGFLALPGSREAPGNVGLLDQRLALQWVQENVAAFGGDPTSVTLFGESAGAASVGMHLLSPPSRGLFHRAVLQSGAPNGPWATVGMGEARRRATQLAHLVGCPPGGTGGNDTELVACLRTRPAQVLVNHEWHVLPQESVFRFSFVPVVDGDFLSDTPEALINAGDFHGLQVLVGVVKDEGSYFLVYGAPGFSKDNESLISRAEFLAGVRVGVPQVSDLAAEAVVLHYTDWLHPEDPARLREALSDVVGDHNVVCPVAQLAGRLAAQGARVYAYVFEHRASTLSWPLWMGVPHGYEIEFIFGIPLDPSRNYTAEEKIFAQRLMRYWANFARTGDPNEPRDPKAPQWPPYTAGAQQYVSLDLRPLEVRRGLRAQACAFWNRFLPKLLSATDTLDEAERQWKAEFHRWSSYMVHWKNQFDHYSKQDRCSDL
In short: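 Endogenous AChE of human neuroblastoma SH-SY5Y cells was measured with an Ellman-type DTNB/acetylthiocholine mix. Compound pretreatment lasted 30 min at 37 C; substrate reaction ran 90 min at 37 C.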
On the % scale 0 is the no-effect control and ±100 the full control effect.

Structure (SMILES)	activity, negative = inhibition	Potency
Cc1ccc(C(=O)O)cc1	0.177%	
Cl[Si](Cl)(c1ccccc1)c1ccccc1	-2.98%	
Cc1ccc(-c2cc(C(F)(F)F)nn2-c2ccc(S(N)(=O)=O)cc2)cc1		inactive
C[C@H]1C[C@H]2[C@@H]3CCC4=CC(=O)C=C[C@]4(C)[C@@]3(F)[C@@H](O)C[C@]2(C)[C@@]1(O)C(=O)COP(=O)(O)O	2.82%	
O=C(c1ccccc1O)c1ccccc1O	0.829%	
N[C@H]1CN(c2c(F)cc3c(=O)c(C(=O)O)cn(C4C[C@H]4F)c3c2Cl)CC12CC2 (stereo partly specified)	1.11% [at 52.9 µM]	
CCCCCCCCCCCCCCCCCC(=O)OCC(CC)CCCC (stereo unspecified)	-1.72%	
Cc1oc(-c2ccccc2)nc1CCOc1cccc2c1ccn2CCC(=O)O	2.52%	
CO[C@@]1(NC(=O)CSC[C@@H](N)C(=O)O)C(=O)N2C(C(=O)O)=C(CSc3nnnn3C)CS[C@@H]21	0.617% [at 52.9 µM]	
Cc1cc(C(C)(C)C)c(O)c(C)c1CC1=NCCN1	3.37% [at 52.9 µM]	
Cc1ccc(C=O)cc1	4.29% [at 52.9 µM]	
CN(C)CCC(c1ccccc1)c1ccccn1 (stereo unspecified)		inactive
O=c1c(O)c(O)c1=O	1.75%	
CCC(=O)O[C@@H]1C[C@H]2CC[C@]1(C)C2(C)C	0.284%	
CC(CC(C#N)(c1ccccc1)C(C)C)N(C)C (stereo unspecified)	-2.63% [at 52.9 µM]	
CC(=O)O[C@H](CC(=O)[O-])C[N+](C)(C)C	-0.479%	
O=c1[nH]c(=O)c2cn[nH]c2[nH]1	10.9%	
CCCCOCCOCCO		inactive
Cn1cc(S(C)=O)c(=O)c2ccc(F)cc21 (stereo unspecified)	-7.14% [at 52.9 µM]	
CN(C)CCCOC1(Cc2ccccc2)CCCCCC1	0.264% [at 52.9 µM]	
O=c1oc2c(O)c(O)cc3c(=O)oc4c(O)c(O)cc1c4c23	-4.32% [at 23.6 µM]	
